This is an account of results in PubChem BioAssay AID2314 (National Center for Advancing Translational Sciences (NCATS), 2010).

The campaign covered roughly 300,000 compounds. About 37,000 (12%) were called active. Cut-off read from the data, not from the text of the source: active = max response mostly above about 13% (no sharp cut-off); inactive = mostly below about 14%. Only a selection was taken, and actives are over-represented in it overall.

The nature of this assay: Cycloheximide Counterscreen for Small Molecule Inhibitors of Shiga Toxin. Note: read at 38.3 µM for the half of the compounds with a filed dose; 0% is about no effect. As to conditions: cell reporter, cycloheximide protein synthesis inhibition counterscreen; hits give high values. (In general: Counterscreens check selectivity or assay interference.)
Regarding `CC(NCc1ccccc1OC1CCCC1)c1ccccc1` (configuration not stated), the max response is -1.87% (inactive). The figure for `COc1cccc(C(=O)Nc2ccc(NC(=O)c3ccco3)cn2)c1` is 55.5% (active); for `O=C(C[n+]1ccc2c(c1)nnn2-c1ccccc1)c1ccc(Cl)cc1` it is 6.33% (inactive); for `COc1ccccc1C(=O)Nc1nc2nc(-c3ccccc3)cc(=O)n2[nH]1` it is 9.7% (inactive). As for `CCn1c(SCC(=O)NC2CC2)nnc1-c1ccccc1OC`, the figure is -2.41% (inactive); as for `CCOC(=O)C1=C(c2ccc(OC)cc2)C(=O)c2ccccc2C1=O`, 1.07% (inactive). The figure for `O=C(CSc1cccc2cccnc12)N/N=C/c1cccnc1` is 31.6% (inactive); for `COc1ccc2cc(C(=O)C3CCCN(C(=O)c4sc(C)nc4C)C3)ccc2c1` (configuration not stated) it is 15.7% (inactive). Consider `CN(c1ccc(OCC(=O)OCC(=O)Nc2cccc([N+](=O)[O-])c2)cc1)S(=O)(=O)c1ccc(F)cc1`, for which the max response is 5.41% (inactive). As for `CC(NC(=O)COc1ccc(-c2ccccc2)cc1)C1CCCO1` (configuration not stated), the figure is 1.81% (inactive).

Consider `O=C(NCCCNC(=O)c1ccccc1Cl)c1cnccn1`, for which the max response was -1.06% (inactive). The figure for `CCOC(=O)C1=C(C)Nc2nc3ccccc3n2C1c1cccs1` (configuration not stated) is -3.92% (inactive); for `COCCn1c(SCC(=O)N2CCCCCC2)nc2c(c1=O)SCC2` it is 4.66% (inactive); for `COc1cc(C(=O)NCc2nnc(SCC(=O)Nc3nc4ccc(C)cc4s3)o2)cc(OC)c1OC` it is 4.75% (inactive). As for `C=CCNC(=O)c1sc(SC)cc1-c1ccc(Cl)cc1`, the figure is -0.634% (inactive); as for `S=C(c1ccccc1)N1CCCC1`, -0.586% (inactive); as for `N/C(=N\OC(=O)CCc1ccccc1)c1cccnc1`, 27.3% (active).

As to `Cc1ccc2cccc(OCCCOc3ccccc3CO)c2n1`, the max response was 13.2% (active). For the compound `Oc1ccc(/C=N/Nc2ccc(C(F)(F)F)cn2)cc1O`, the max response was 57.2% (active). The figure for `CCC/C(=N\O)c1c[nH]c2ccccc12` is 13.5% (inactive); for `CCC(=O)N1c2ccccc2NC2=C(C(=O)CCC2)C1c1ccco1` (configuration not stated) it is -5.4% (inactive). Turning to `O=C(CCc1ccccc1)NCCc1cccs1`, the max response was 36.1% (active). In the case of `CCOC(=O)C1(CCOC)CCN(Cc2ccc(C(=O)OC)cc2)CC1`, the max response was 19.1% (active). As for `COc1cccc(-c2cc(=O)c3cc(NC(=O)c4ccc(C)cc4)ccc3[nH]2)c1`, the figure is -0.33% (inactive); as for `O=C(NC1CCN(S(=O)(=O)c2ccc(F)cc2)CC1)c1ccccc1`, -0.862% (inactive).

`CCn1c(SCC(=O)Nc2nccs2)nnc1-c1ccncc1`: the max response is -3.78% (inactive).

With `CCC(C)c1ccccc1NC(=O)CN(C)CC(=O)Nc1ccccc1SC` (configuration not stated), the max response is -13.3% (inactive). As for `CCc1ccc(OCC(O)CN2CCN(CCO)CC2)cc1` (configuration not stated), the figure is -1.22% (inactive). As for `O=C(NCCc1ccccn1)c1ccc(COc2ccccc2)o1`, the figure is 28.1% (active). As to `COc1cccc(NC(=S)N(Cc2ccc(C)cc2)Cc2ccccn2)c1`, the max response is 0.648% (inactive). Consider `Cn1c(CNC(=O)c2ccco2)nnc1SCC(=O)N1CCN(c2ccccc2)CC1`, for which the max response is -0.554% (inactive). Consider `CN1CCN(c2ccc(CNS(=O)(=O)c3cccc(F)c3)cc2)CC1`, for which the max response was -2.69% (inactive). The figure for `CN(C(=O)COc1nnc(-c2cccs2)c(-c2cccs2)n1)c1ccccc1` is 0.449% (inactive); for `COc1ccc(CN2C(=O)C(C)S/C2=N/N=C/c2ccco2)cc1` (configuration not stated) it is 31.9% (active). Consider `COc1ccc2[nH]c(C(=O)N/N=C/c3cc(OC)c(OC)c(OC)c3)cc2c1`, for which the max response is 13.6% (inactive). As for `CCCC(=O)N1CCC(CCC(=O)NC2CC2)CC1`, the figure is 10.7% (inactive). As for `Cc1cc(C)cc(C(=O)NC(=S)Nc2ccc3[nH]c(=O)[nH]c3c2)c1`, the figure is -3.08% (inactive); as for `O=C(NCC(=O)N1CCC2(CC1)NCCc1[nH]cnc12)c1ccc(Br)cc1`, 1.26% (inactive); as for `Oc1ccc(N=Nc2nccs2)c(O)c1`, 38% (active). As for `CCOC(=O)c1cc2c(nc1NC(=S)Nc1ccccc1)CC(C)(CC)OC2` (configuration not stated), the figure is -1.51% (inactive).

Take `COc1ccc2c(Cl)c(C(=O)NCc3ccco3)sc2c1`: the max response was 76.1% (active). The figure for `CN(c1ccccc1)S(=O)(=O)c1cc(C(=O)OCC(=O)N2CCN(C(=O)c3ccco3)CC2)ccc1Cl` is -1.38% (inactive); for `C=CCC(NCc1ccco1)c1ccc(OC)cc1` (configuration not stated) it is 1.37% (inactive). Regarding `CCCn1nc(NC(=O)C(C)C)c2cc3cc(OC)ccc3nc21`, the max response is 17% (inactive). The figure for `O=C(Nc1ccc(Cl)cc1)Nc1ccc(C(=O)N2CCOCC2)cc1` is 15.1% (inactive); for `Cc1cccc(N2C(=O)SC(N(CC(=O)O)c3cccc(C)c3)C2=O)c1` (configuration not stated) it is 31.1% (active). Consider `Cc1ccccc1OCC(=O)Nc1ccc(S(=O)(=O)N2CCOCC2)cc1`, for which the max response was 4.38% (inactive).

On to `Cc1ccc(C2Nc3cccc4cccc(c34)N2)cc1`, for which the max response is 2.47% (inactive). Take `COc1ccc(-c2csc(Nc3ccc(O)cc3)n2)cc1`: the max response was 58.3% (active). As for `COc1ccc(SC[C@H](Cc2ccccc2)N2CCN(CCc3ccccc3)CCC2=O)cc1`, the figure is -4.06% (inactive). The figure for `CC(=O)N/C(=C/c1ccc(OC(F)F)cc1)C(=O)O` is 1.24% (inactive); for `CC(=O)c1cccc(NC(=O)c2ccncc2)c1` it is 7.01% (inactive). The figure for `CC(C)OC(=O)C(C#N)c1nc2ccccc2nc1N1CCN(Cc2ccccc2)CC1` (configuration not stated) is -2.37% (inactive). `COc1ccc(N2CCN(C(=O)Cn3cnc4sc(C)c(S(=O)(=O)N5CCOCC5)c4c3=O)CC2)cc1`: the max response was -2.13% (inactive). Regarding `O=C(COc1ccc2ccc(=O)oc2c1)NCC(O)c1ccccc1` (configuration not stated), the max response was -10.7% (inactive). `COC(=O)c1sccc1NS(=O)(=O)c1ccc(F)cc1F`: the max response was -6.38% (inactive). The figure for `Cc1nc2ccc(S(=O)(=O)NC(C(=O)N3CCCCCC3)C(C)C)cc2s1` (configuration not stated) is -2.97% (inactive); for `CCSc1nnc(SCC(=O)NNC(=O)c2ccccc2F)s1` it is 6.26% (inactive). `CCN1CCN(C2CCCCC2NS(=O)(=O)c2ccc(Cl)cc2)CC1` (configuration not stated): the max response is -3.25% (inactive). As for `COc1cccc2cc(C(N)=O)/c(=N\NC(=O)c3ccccc3)oc12`, the figure is 36.9% (active); as for `Cc1nc2ccccc2c(=O)n1Cc1ccc([N+](=O)[O-])cc1`, -1.56% (inactive). With `Cc1cccc(NS(=O)(=O)c2ccc(-c3cnc(C4CC4)o3)cc2)c1`, the max response is -3% (inactive).
